Holding throughout (experiment): NCI-60 one-dose screen, 48 h (100 = growth as untreated, 0 = no growth, -100 = all killed)
Common to all, as to conditions: 10 µM unless noted

The subject of assay [1] is BT-549 breast.
Assay [2] relates to MDA-MB-435 melanoma.
In assay [3] the test system is SW-620 colon.
Assay [4] relates to MCF7 breast.
The subject of assay [5] is HCT-116 colon.
For assay [6], the system named is HCC-2998 colon.
For assay [7], the system named is KM12 colon.

This is part of a sample that, as a whole, favours compounds with a hit. Of some 83,000 tested, about 20% had one in any assay.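 Note: values are percent growth. 100 is the growth of untreated cells, values between 100 and 0 indicate rising inhibition; between -100 and 0 indicates cell death.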 A number with no mark means an inactive call. Activity calls are given as the source filed them. Rule for the calls: active = growth percent below 10; inactive = the rest.

As to `COc1cc(/C=N/Nc2nc(-c3ccc(F)cc3)c(C#N)c(N3CCOCC3)n2)ccc1O`, the growth in assay [1] is 94.3%; in assay [2] it was 97%; in assay [3] it was 95%; in assay [4] it was 93.2%; in assay [5], 96.8%; in assay [6] it was 117%. In addition, in assay [7], the growth was 103%.

Take `COc1cc(C(=O)Nc2cc(OC)c3ccn(C)c3c2)cc2c1C[C@]1(C)CC[C@@H](O)C(C)(C)[C@H]1O2`: the growth in assay [1] was 8.8% (active); in assay [2], -36.1% (active); in assay [3] it was 2.19% (active); in assay [4], 6.32% (active); in assay [5], 12.6%; in assay [6] it was 37.4%. Besides, the growth in assay [7] is 27%.

On to `COC(=O)c1ccc2c(c1)NC(=O)[C@@H]1CCCN21`, for which the growth was 87.2% in assay [1]; 100% in assay [2]; 96.8% in assay [3]; 73.9% in assay [4]; 93.8% in assay [5]; 109% in assay [6]. Besides, the growth in assay [7] is 101%.

Consider `C=C(C)[C@@H]1CC[C@]2(C(=O)n3ccnc3)CC[C@]3(C)[C@H](CC[C@@H]4[C@@]5(C)CCCNC(C)(C)[C@@H]5CC[C@]43C)[C@@H]12`, for which the growth in assay [1] is 40.2%; in assay [2], -34.4% (active); in assay [3] it was -62.8% (active); in assay [4], -20.3% (active); in assay [5] it was -76.7% (active); in assay [6] it was 6.43% (active). For the same molecule, the growth in assay [7] is 28.4%.

In the case of `C=C1C(=O)O[C@H]2[C@H]1CC/C(COC(=O)Nc1nc3ccccc3[nH]1)=C\CC[C@@]1(C)O[C@@H]21`, the growth is 77.3% in assay [1]; 45.8% in assay [2]; 16.4% in assay [3]; 20.1% in assay [4]; 12% in assay [5]; 102% in assay [6]. Also, in assay [7], the growth was 94.9%.

For the molecule `COc1ccc2[nH]c3nc4cnccc4cc3c2c1`, the growth in assay [1] was 104%; in assay [2], 109%; in assay [3], 104%; in assay [4], 82%; in assay [5], 97.9%; in assay [6], 117%. Besides, in assay [7], the growth is 93.2%.

As to `C=C(C)[C@@H]1CC[C@]2(C(=O)O)CC[C@]3(C)[C@H](CC[C@@H]4[C@@]5(C)C[C@@H](CC#Cc6ccccc6)C(=O)C(C)(C)[C@@H]5CC[C@]43C)[C@@H]12`, the growth in assay [1] is 40.7%; in assay [2] it was 66.8%; in assay [3], 27.3%; in assay [4] it was 15.5%; in assay [5], 9.07% (active); in assay [6] it was 29%. The growth in assay [7] is 27.9%.

For the molecule `Cc1cccc2nc3c(n12)C(=O)C(=O)c1ccccc1-3`, the growth in assay [1] is 78.6%; in assay [2], -86% (active); in assay [3], 79.4%; in assay [4], 47.9%; in assay [5] it was 38.7%; in assay [6], 115%. For the same molecule, the growth in assay [7] is 90.6%.

`FC(F)(F)c1ccc2c(Nc3cccc(C4CC(c5ccccc5)=NN4c4ccc(Cl)cc4)c3)ccnc2c1` (stereo not given): the growth in assay [1] was 55.7%; in assay [2] it was 38%; in assay [3], -17.3% (active); in assay [4] it was 11.5%; in assay [5], -3.98% (active); in assay [6], 66.5%. Also, the growth in assay [7] was 15.5%.

With `C=C(C)[C@@H]1CC[C@]2(C(=O)N=C=S)CC[C@]3(C)[C@H](CC[C@@H]4[C@@]5(C)CCC(=O)C(C)(C)[C@@H]5CC[C@]43C)[C@@H]12`, the growth in assay [1] is 47.3%; in assay [2], 47.1%; in assay [3] it was 28.8%; in assay [4] it was 16.4%; in assay [5] it was 13.8%; in assay [6], 43.3%. The growth in assay [7] was 21.2%.

Turning to `NC[C@@H]1CCN(c2cc3c(cc2F)c(=O)n(N)c(=O)n3Cc2ccc(-c3ccccc3)cc2)C1`, the growth was 69.3% in assay [1]; 76.6% in assay [2]; 84.2% in assay [3]; 79.4% in assay [4]; 65.3% in assay [5]; 96% in assay [6]. Besides, the growth in assay [7] was 96.9%.

Regarding `O=C(CN1N=C(c2ccc(F)cc2)CCC1=O)Nc1nccs1`, the growth was 101% in assay [1]; 102% in assay [2]; 91.6% in assay [3]; 93.8% in assay [4]; 104% in assay [5]; 97.6% in assay [6]. The growth in assay [7] was 107%.

In the case of `COc1ccc(C(C)c2cc(OC)c(OC)c(OC)c2)cc1` (stereo not given), the growth was 24.6% in assay [1]; -42.6% (active) in assay [2]; 27% in assay [3]; 13.8% in assay [4]; 4.67% (active) in assay [5]; 30.2% in assay [6]. Moreover, the growth in assay [7] is 9.1% (active).

With `CCCCCCCCCCCCCC1=NCC[N+]1(CCO)Cc1ccccc1` (stereo not given), the growth in assay [1] is -50.7% (active); in assay [2], -91.8% (active); in assay [3], -78.2% (active); in assay [4] it was -84.8% (active); in assay [5], -90.8% (active); in assay [6], -75.3% (active). For the same molecule, the growth in assay [7] is -85.1% (active).

For the molecule `CCCCC1=c2c([nH]c3ccc(OC)cc23)=NC2C=CC=NC12` (stereo not given), the growth is 98.9% in assay [1]; 93.4% in assay [2]; 98.5% in assay [3]; 13.5% in assay [4]; 74.8% in assay [5]; 97.1% in assay [6]. Further, the growth in assay [7] was 38.9%.

With `N#Cc1ccc(C2C3=C(CCCC3=O)OC3=C2C(=O)c2ccccc2C3=O)cc1` (stereo not given), the growth in assay [1] was 91.9%; in assay [2], -77% (active); in assay [3], 49.3%; in assay [4], 0.491% (active); in assay [5], 6.16% (active); in assay [6] it was 104%. In assay [7], the growth is 89.8%.

Take `C=C(C)[C@@H]1CC[C@]2(C(=O)O)CC[C@]3(C)[C@H](CC[C@@H]4[C@@]5(C)C[C@@H](CC#Cc6ccc(Cl)cc6)C(=O)C(C)(C)[C@@H]5CC[C@]43C)[C@@H]12`: the growth in assay [1] was 46.5%; in assay [2] it was 46.6%; in assay [3] it was 41.3%; in assay [4], 36.3%; in assay [5], 22%; in assay [6] it was 50.3%. Moreover, the growth in assay [7] was 26.3%.

With `COc1cc(F)c(-c2nc3c(C)cccc3n2Cc2c(F)cccc2F)c(F)c1`, the growth in assay [1] is 98.5%; in assay [2] it was 94.8%; in assay [3], 91.6%; in assay [4], 78.5%; in assay [5], 74.6%; in assay [6], 82.1%. The growth in assay [7] is 90.1%.

Turning to `O=C(/C(=C\c1c(-c2ccccc2)[nH]c2ccccc12)S(=O)(=O)c1ccccc1)c1ccccc1`, the growth was 47.7% in assay [1]; 17.2% in assay [2]; 53% in assay [3]; 40.7% in assay [4]; 33% in assay [5]; 73.1% in assay [6]. Further, the growth in assay [7] is 27%.

Turning to `CC[C@]12C=CCN3CC[C@@]4(c5ccc(OC)cc5N(C)[C@H]4[C@@](O)(C(=O)OC)[C@@H]1OC(=O)CCC(=O)O[C@H]1CC[C@H]4[C@@H]5CC[C@H]6CC(=O)CC[C@]6(C)[C@H]5CC[C@]14C)[C@@H]32`, the growth in assay [1] is 11.6%; in assay [2] it was 29.4%; in assay [3] it was 21.3%; in assay [4], 9.98% (active); in assay [5], 9.84% (active); in assay [6], 41.4%. Further, the growth in assay [7] is 22.4%.

Regarding `Cc1cc(C)nc(NS(=O)(=O)c2ccc(Nc3ccc4c5c(n(CCCN(C)C)c(=O)c4c3)-c3ccccc3C5=O)cc2)n1`, the growth was 91.8% in assay [1]; 98.8% in assay [2]; 54.2% in assay [3]; 30.6% in assay [4]; 56.4% in assay [5]; 73.6% in assay [6]. For the same molecule, the growth in assay [7] is 71.6%.

Take `Cc1nnc(/N=C2\NC(=O)/C(=C/c3ccsc3)S2)s1`: the growth was 94.6% in assay [1]; 91.5% in assay [2]; 98.8% in assay [3]; 79% in assay [4]; 83.6% in assay [5]; 95.7% in assay [6]. The growth in assay [7] is 84.7%.

For the molecule `COc1cc([C@H](C)c2ccc3ccccc3c2)cc(OC)c1OC`, the growth was 39.1% in assay [1]; 0.308% (active) in assay [2]; 28.5% in assay [3]; 14.8% in assay [4]; 6.72% (active) in assay [5]; 26.5% in assay [6]. The growth in assay [7] was 19.6%.

Turning to `CCN1CCN(Cc2ccc(NC(=O)c3cccc(C#Cc4cccc5[nH]nc(N)c45)c3)cc2C(F)(F)F)CC1`, the growth was 3.52% (active) in assay [1]; -91.2% (active) in assay [2]; -76% (active) in assay [3]; -77.8% (active) in assay [4]; -96.5% (active) in assay [5]; -87.4% (active) in assay [6]. In addition, the growth in assay [7] is -75% (active).

`COc1cc(-c2nn(-c3ccc(Br)cc3)cc2CO)ccc1O`: the growth is 89.6% in assay [1]; 108% in assay [2]; 104% in assay [3]; 92.1% in assay [4]; 92.6% in assay [5]; 104% in assay [6]. In addition, the growth in assay [7] was 91.7%.

`O=[N+]([O-])c1ccc(Oc2ccc(-c3ccccc3)cc2)cc1`: the growth in assay [1] is 79.6%; in assay [2] it was 101%; in assay [3], 99%; in assay [4], 84.4%; in assay [5], 73.4%; in assay [6] it was 92.2%. Further, the growth in assay [7] is 89.5%.

As to `COc1ccc2nc(-c3ccc(OC)c(OC)c3)cc(-c3nnc(SCC(=O)Nc4ccc(C(C)=O)cc4)o3)c2c1`, the growth in assay [1] was 102%; in assay [2], 103%; in assay [3], 103%; in assay [4], 94.9%; in assay [5], 89.7%; in assay [6], 111%. The growth in assay [7] was 102%.

On to `CC(=O)c1c(OCC#N)ccc2c(C)cc(=O)oc12`, for which the growth in assay [1] was 118%; in assay [2], 107%; in assay [3], 96.8%; in assay [4], 99.2%; in assay [5], 101%; in assay [6], 109%. Further, in assay [7], the growth is 107%.

As for `CCOC(=O)CC[C@H](NC(=O)c1ccc(NC)c2ccccc12)C(=O)OCC`, the growth in assay [1] was 100%; in assay [2] it was 105%; in assay [3] it was 93.6%; in assay [4], 94.7%; in assay [5], 92%; in assay [6], 115%. In addition, the growth in assay [7] was 103%.

Regarding `O=c1[nH]c(-c2cccc(F)c2)cc2cc(F)ccc12`, the growth in assay [1] was 66.5%; in assay [2], -25.5% (active); in assay [3] it was 26.9%; in assay [4], 13.6%; in assay [5], 25.4%; in assay [6], 44.6%. Besides, the growth in assay [7] was 23.6%.

The values are drawn from PubChem BioAssay (NCI).
